# Experimental data from PubChem BioAssay AID651903 (Broad Institute, 2012).
# In all, about 22,000 compounds went through this assay and about 1,100 (5%) were called active. No stated cut-off is given here; in the data, active means activity score above about 55%; inconclusive means no clear call, values can overlap the other calls; inactive means below that. For the sample, actives were picked, then their nearest neighbours and some compounds at random.
# Assay: T. cruzi growth inside host cells – cell-based, plate reader, single point, set 2, primary screen (AID 651903);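 further: parasites and compound incubated about four days before reading; 0% = median of neutral control wells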
# Settings: intracellular Trypanosoma cruzi in host cells, at 5.01 µM, hits give high values
row,SMILES,activity score (inhibition)
1,COc1ccc(NC(=O)Nc2ccc3c(c2)CC(=O)N([C@@H](C)CO)C[C@H](C)[C@H](CN(C)C(=O)Nc2ccc4c(c2)OCO4)O3)cc1,-16.4% (inactive)
2,C[C@H]1CN([C@@H](C)CO)C(=O)Cc2cc(NS(=O)(=O)c3ccc(Cl)cc3)ccc2O[C@@H]1CN(C)S(=O)(=O)c1ccccc1,9.06% (inactive)
3,C[C@@H]1CN([C@@H](C)CO)C(=O)c2cccc(NC(=O)c3cnccn3)c2O[C@H]1CN(C)Cc1ccc(C(=O)O)cc1,2.36% (inactive)
4,O=C(NO)c1ccc(C(=O)N/N=C/c2ccc([N+](=O)[O-])c(O)c2)cc1,1.55% (inactive)
5,C[C@@H]1CN([C@H](C)CO)C(=O)Cc2cc(NC(=O)Nc3ccc4c(c3)OCO4)ccc2O[C@H]1CN(C)Cc1ccc(C(=O)O)cc1,-10.7% (inactive)
6,C[C@@H]1CN([C@@H](C)CO)C(=O)c2cccc(NC(=O)Nc3ccc4c(c3)OCO4)c2O[C@@H]1CN(C)C(=O)Nc1ccc(F)cc1,-15.6% (inactive)
7,C[C@@H]1CN([C@@H](C)CO)C(=O)c2cccc(NC(=O)Nc3ccc(C(F)(F)F)cc3)c2O[C@@H]1CN(C)S(=O)(=O)c1ccc(F)cc1,71.6% (active)
8,COc1ccc(CN(C)C[C@@H]2Oc3ccc(NS(=O)(=O)c4cn(C)cn4)cc3C(=O)N([C@@H](C)CO)C[C@H]2C)cc1,-24.5% (inactive)
9,C[C@@H]1CN([C@H](C)CO)C(=O)Cc2cc(NC(=O)Nc3ccc4c(c3)OCO4)ccc2O[C@H]1CN(C)Cc1ccc(C(F)(F)F)cc1,64.6% (active)
10,C[C@@H]1CN([C@H](C)CO)C(=O)c2cccc(NC(=O)Nc3cccc4ccccc34)c2O[C@@H]1CN(C)C(=O)Nc1cccc2ccccc12,4.54% (inactive)
11,C[C@@H]1CN([C@@H](C)CO)C(=O)c2cccc(NC(=O)Nc3ccc(F)cc3)c2O[C@@H]1CN(C)C(=O)Nc1ccccc1,-2.37% (inactive)
12,Cc1ccc(S(=O)(=O)N(C)C[C@H]2Oc3ccc(NS(C)(=O)=O)cc3CC(=O)N([C@@H](C)CO)C[C@H]2C)cc1,5.47% (inactive)
13,C[C@@H]1CN([C@H](C)CO)C(=O)c2cc(NC(=O)Nc3ccc(C(F)(F)F)cc3)ccc2O[C@H]1CN(C)C(=O)Nc1ccccc1,4.44% (inactive)
14,C[C@@H]1CN([C@H](C)CO)C(=O)Cc2cc(NS(=O)(=O)c3ccc(F)cc3)ccc2O[C@@H]1CN(C)S(=O)(=O)c1ccc(F)cc1,47.1% (inactive)
15,C[C@H]1CN([C@@H](C)CO)C(=O)Cc2cc(NC(=O)C3CC3)ccc2O[C@@H]1CN(C)C(=O)NC1CCCCC1,-11% (inactive)
16,C[C@@H]1CCCCO[C@H](CN(C)C(=O)c2ccccc2)[C@@H](C)CN([C@H](C)CO)C(=O)c2cc(NC(=O)c3ccccc3)ccc2O1,-16.9% (inactive)
17,COc1ccc(S(=O)(=O)Nc2ccc3c(c2)C(=O)N([C@H](C)CO)C[C@H](C)[C@@H](CN(C)Cc2ccc(-c4ccccc4)cc2)O3)cc1,55.9% (active)
18,C[C@@H]1CN([C@H](C)CO)C(=O)Cc2cc(NC(=O)NC3CCCCC3)ccc2O[C@H]1CN(C)Cc1ccc(Cl)c(Cl)c1,7.26% (inactive)
19,C[C@H]1CN([C@@H](C)CO)C(=O)Cc2cc(NC(=O)CCCN(C)C)ccc2O[C@@H]1CN(C)Cc1ccc(-c2ccccc2)cc1,-19.2% (inactive)
20,COc1cccc(-c2cnc3c(c2)C(=O)N([C@H](C)CO)C[C@H](C)[C@H](CN(C)C(=O)NC(C)C)O3)c1,3.35% (inactive)
21,Cc1ccc(S(=O)(=O)Nc2cccc3c2O[C@H](CN(C)C(=O)Nc2ccc(C(F)(F)F)cc2)[C@@H](C)CN([C@@H](C)CO)C3=O)cc1,-14.4% (inactive)
22,C[C@H]1CN([C@@H](C)CO)C(=O)Cc2cc(NC(=O)Cc3ccccc3)ccc2O[C@H]1CN(C)S(=O)(=O)c1ccc(Cl)cc1,30.9% (inactive)
23,Cc1ccc(CN(C)C[C@@H]2OCc3cnnn3CCCC(=O)N([C@@H](C)CO)C[C@H]2C)cc1,-0.307% (inactive)
24,C[C@@H]1CN([C@H](C)CO)C(=O)c2cccc(NC(=O)CCCCCC(=O)Nc3ccccc3N)c2O[C@H]1CN(C)CC1CCCCC1,62.4% (active)
25,C[C@H]1CN([C@@H](C)CO)C(=O)Cc2cc(NC(=O)Nc3ccc(C(F)(F)F)cc3)ccc2O[C@@H]1CN(C)S(=O)(=O)c1ccc(Cl)cc1,-15.1% (inactive)
26,Cc1noc(C)c1NC(=O)Nc1ccc2c(c1)C(=O)N([C@H](C)CO)C[C@H](C)[C@H](CN(C)S(=O)(=O)c1cccs1)O2,2.68% (inactive)
27,C[C@@H]1CN([C@H](C)CO)C(=O)c2cccc(NC(=O)c3nc4ccccc4s3)c2O[C@H]1CN(C)Cc1ccccc1,32.1% (inactive)
28,Cc1cccc(S(=O)(=O)N(C)C[C@@H]2OCc3cnnn3CCCC(=O)N([C@H](C)CO)C[C@@H]2C)c1,5.66% (inactive)

row,SMILES,activity score (inhibition)
1,C[C@@H]1CN([C@H](C)CO)C(=O)c2cccc(NC(=O)C3CC3)c2O[C@@H]1CN(C)C(=O)Nc1ccccc1,-22.6% (inactive)
2,C[C@@H]1CN([C@H](C)CO)C(=O)c2cccc(NS(=O)(=O)c3ccc(F)cc3)c2O[C@@H]1CN(C)C(=O)Nc1ccc(C(F)(F)F)cc1,65.8% (active)
3,COc1ccc(NC(=O)Nc2cccc3c2O[C@@H](CN(C)Cc2ccncc2)[C@H](C)CN([C@H](C)CO)C3=O)cc1,-7.67% (inactive)
4,C[C@H]1CN([C@@H](C)CO)C(=O)Cc2cc(NC(=O)Nc3ccc(F)cc3)ccc2O[C@H]1CN(C)S(=O)(=O)c1ccccc1,10.9% (inactive)
5,C[C@@H]1CN([C@H](C)CO)C(=O)Cc2cc(NC(=O)Nc3ccc(F)cc3)ccc2O[C@@H]1CN(C)Cc1ccc2c(c1)OCO2,1.98% (inactive)
6,C[C@@H]1CN([C@H](C)CO)C(=O)Cc2cc(NC(=O)Cc3ccccc3)ccc2O[C@H]1CN(C)Cc1ccc(Oc2ccccc2)cc1,42.5% (inactive)
7,COc1ccc(NC(=O)Nc2cccc3c2O[C@H](CN(C)Cc2ccncc2)[C@@H](C)CN([C@@H](C)CO)C3=O)cc1,2.96% (inactive)
8,Cc1ccc(S(=O)(=O)N(C)C[C@H]2OCCCC[C@@H](C)Oc3ccc(NS(C)(=O)=O)cc3C(=O)N([C@H](C)CO)C[C@@H]2C)cc1,4.35% (inactive)
9,COc1ccc(CN(C)C[C@H]2Oc3c(NC(=O)NC4CCCCC4)cccc3C(=O)N([C@@H](C)CO)C[C@@H]2C)cc1,-5.36% (inactive)
10,C[C@@H]1CN([C@H](C)CO)C(=O)c2cccc(NC(=O)c3nc4ccccc4s3)c2O[C@@H]1CN(C)C,-35.8% (inactive)
11,C[C@H](CO)N1C[C@H](C)[C@H](CN(C)C(=O)Nc2cccc3ccccc23)Oc2ncc(C#Cc3ccccc3)cc2C1=O,67.5% (active)
12,Cc1noc(C)c1NC(=O)Nc1ccc2c(c1)C(=O)N([C@@H](C)CO)C[C@H](C)[C@H](CN(C)CC1CCCCC1)O2,7.21% (inactive)
13,C[C@H]1CN([C@@H](C)CO)C(=O)c2cccc(NC(=O)C3CCCCC3)c2O[C@H]1CN(C)Cc1ccc(C(F)(F)F)cc1,6.51% (inactive)
14,C[C@@H]1CN([C@@H](C)CO)C(=O)c2cccc(NC(=O)CCCCCC(=O)Nc3ccccc3N)c2O[C@@H]1CN(C)CC1CCCCC1,17.2% (inactive)
15,C[C@H](CO)N1C[C@H](C)[C@H](CN(C)C(=O)Nc2ccc(F)cc2)Oc2ncc(-c3cc4ccccc4o3)cc2C1=O,78.2% (active)
16,C[C@H]1CN([C@@H](C)CO)C(=O)Cc2cc(NC(=O)Nc3ccc4c(c3)OCO4)ccc2O[C@H]1CN(C)Cc1ccc(C(=O)Nc2ccccc2N)cc1,62.8% (active)
17,C[C@H]1CN([C@@H](C)CO)C(=O)Cc2cc(NS(C)(=O)=O)ccc2O[C@@H]1CN(C)S(=O)(=O)c1ccc(Cl)cc1,2.12% (inactive)
18,CNC[C@H]1Oc2c(NC(=O)C3CC3)cccc2C(=O)N([C@@H](C)CO)C[C@@H]1C,-26.9% (inactive)
19,C[C@H](CO)N1C[C@H](C)[C@H](CN(C)C(=O)Nc2ccc(C(F)(F)F)cc2)Oc2c(NC(=O)c3ccncc3)cccc2C1=O,72.4% (active)
20,C[C@H](CO)N1C[C@H](C)[C@H](CN(C)Cc2ccc3c(c2)OCO3)Oc2c(NS(=O)(=O)c3ccccc3)cccc2C1=O,4.5% (inactive)
21,C[C@H]1CN([C@@H](C)CO)C(=O)Cc2cc(NC(=O)NC3CCCCC3)ccc2O[C@@H]1CN(C)Cc1ccc(Oc2ccccc2)cc1,75.3% (active)
22,C[C@@H]1CN([C@H](C)CO)C(=O)Cc2cc(NC(=O)Nc3ccc(F)cc3)ccc2O[C@@H]1CN(C)C(=O)Nc1ccc2c(c1)OCO2,-18.5% (inactive)
23,COc1ccc(CN(C)C[C@@H]2Oc3ccc(NS(=O)(=O)c4ccc(OC)cc4)cc3C(=O)N([C@H](C)CO)C[C@H]2C)cc1,3.29% (inactive)
24,C[C@H](CO)N1C[C@H](C)[C@H](CN(C)C(=O)NC2CCCC2)Oc2ncc(-c3ccc(F)cc3)cc2C1=O,6.58% (inactive)
25,COc1ccc(CN(C)C[C@@H]2Oc3ccc(NC(=O)Nc4ccc(OC)cc4)cc3CC(=O)N([C@H](C)CO)C[C@H]2C)cc1,12% (inactive)
26,C[C@H](CO)N1C[C@H](C)[C@H](CN(C)CC2CCCCC2)Oc2ccc(NC(=O)CCN3CCOCC3)cc2CC1=O,-39.1% (inactive)
27,C[C@H]1CN([C@@H](C)CO)C(=O)Cc2cc(NC(=O)Nc3ccc(C(F)(F)F)cc3)ccc2O[C@H]1CN(C)Cc1ccc(C(=O)O)cc1,-28.2% (inactive)
